Several values for one entry are separate records, joined by “and”; a condition that tells them apart may be missing. Identical values can stand only once. Hit rate of the full screen: of about 5,500 compounds, about 2,000 (36%) were called active. Roughly 18% stayed inconclusive and do not appear here. Cut-off read from the data, not from the text of the source: active = normalized growth mostly below about 0.91 (no sharp cut-off); inconclusive = no clear call, values can overlap the other calls; inactive = mostly above about 0.92. Some of the results follow.
Assay: chemical genetic growth profiling, strain panel (AID 1159580);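 note: tested at 20 µM; growth read once vehicle control cultures reached saturation at 30 °C; 1 = growth at the plate median or of vehicle wells; lower values mean less growth of the strain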
Details: S. cerevisiae deletion strains, growth OD

Measured: normalized growth

CCC1(c2ccccc2)C(=O)NCNC1=O
inactive: locus YAL013W, strain DEP1, hits give low values 1.01 | locus YAL021C, strain ccr4, hits give low values 1 | locus YAL026C, strain drs2, hits give low values 0.991 | locus YAL030W, strain snc1, hits give low values 1.01 | locus YAL040C, strain CLN3, hits give low values 0.982 | locus YBL061C, strain skt5, hits give low values 1.01 | locus YBR009C, strain hhf1, hits give low values 0.997 | locus YBR021W, strain FUR4, hits give low values 1 | locus YBR023C, strain chs3, hits give low values 1.01 | locus YBR171W, strain sec66, hits give low values 0.991 | locus YBR229C, strain ROT2, hits give low values 1 | locus YBR231C, strain swc5, hits give low values 1 | locus YBR279W, strain paf1, hits give low values 1.02 | locus YCL011C, strain gbp2, hits give low values 0.978 | locus YCL016C, strain dcc1, hits give low values 1.01 | locus YCL029C, strain bik1, hits give low values 0.994 | locus YCL061C, strain MRC1 (second series), hits give low values 0.993 | locus YCL061C, strain MRC1, hits give low values 0.988 | locus YCL069W, strain vba3, hits give low values 0.99 | locus YCR088W, strain abp1, hits give low values 0.984 | locus YDL005C, strain med2, hits give low values 1.01 | locus YDL035C, strain GPR1, hits give low values 1.01 | locus YDL040C, strain nat1, hits give low values 1.01 | locus YDL074C, strain BRE1, hits give low values 1.01 | locus YDL101C, strain DUN1, hits give low values 1.01 | locus YDL134C, strain PPH21, hits give low values 0.998 | locus YDL185W, strain tfp1, hits give low values 0.991 | locus YDL192W, strain arf1, hits give low values 0.999 | locus YDR001C, strain nth1, hits give low values 0.987 | locus YDR069C, strain doa4, hits give low values 0.998 | locus YDR101C, strain arx1, hits give low values 1.01 | locus YDR137W, strain rgp1, hits give low values 1.02 | locus YDR150W, strain NUM1, hits give low values 0.992 | locus YDR159W, strain sac3, hits give low values 0.994 | locus YDR162C, strain NBP2, hits give low values 1.01 | locus YDR195W, strain ref2 0.992 | locus YDR297W, strain sur2, hits give low values 1.01 | locus YDR318W, strain mcm21, hits give low values 1 | locus YDR334W, strain swr1, hits give low values 1 | locus YDR335W, strain msn5, hits give low values 1.01 | locus YDR363W, strain ESC2, hits give low values 0.969 | locus YDR388W, hits give low values 0.998 | locus YDR392W, strain spt3, hits give low values 0.958 | locus YDR502C, strain sam2, hits give low values 1 | locus YEL003W, strain gim4, hits give low values 0.975 | locus YEL037C, strain rad23, hits give low values 0.98 | locus YEL061C, strain CIN8 (second series), hits give low values 0.982 | locus YEL061C, strain CIN8, hits give low values 1 | locus YER002W, strain NOP16, hits give low values 0.988 | locus YER015W, strain faa2, hits give low values 0.99 | locus YER016W, strain bim1, hits give low values 1 | locus YER110C, hits give low values 1 | locus YER111C, strain swi4, hits give low values 0.99 | locus YER155C, strain BEM2 (second series), hits give low values 0.951 | locus YER155C, strain BEM2, hits give low values 0.998 | locus YER167W, strain BCK2, hits give low values 1 | locus YFR010W, strain ubp6, hits give low values 1 | locus YGL078C, strain dbp3, hits give low values 0.992 | locus YGL086W, strain mad1, hits give low values 1 | locus YGL167C, strain pmr1, hits give low values 1.01 | locus YGL173C, strain kem1, hits give low values 1 | locus YGL227W, strain vid30, hits give low values 0.98 | locus YGL240W, strain doc1, hits give low values 0.997 | locus YGL248W, strain PDE1, hits give low values 1 | locus YGL253W, strain hxk2, hits give low values 1 | locus YGR078C, strain PAC10, hits give low values 1.01 | locus YGR135W, strain pre9, hits give low values 0.995 | locus YGR252W, strain gcn5, hits give low values 0.987 | locus YHR013C, strain ard1, hits give low values 1.01 | locus YHR027C, strain rpn1, hits give low values 1.01 | locus YHR030C, strain SLT2, hits give low values 1 and 1.02 | locus YHR079C, strain IRE1 (second series), hits give low values 0.995 | locus YHR079C, strain IRE1, hits give low values 0.993 | locus YHR094C, strain hxt1, hits give low values 0.995 | locus YHR129C, strain ARP1, hits give low values 1.01 | locus YHR142W, strain chs7, hits give low values 1 | locus YHR200W, strain rpn10, hits give low values 0.995 | locus YIL066C, strain RNR3, hits give low values 1.01 | locus YIL073C, strain SPO22, hits give low values 1 | locus YIL125W, strain kgd1, hits give low values 1 | locus YIR030C, strain dcg1, hits give low values 0.997 | locus YJL092W, strain hpr5, hits give low values 0.975 | locus YJL095W, strain BCK1 (second series), hits give low values 1.01 | locus YJL095W, strain BCK1, hits give low values 1.01 and 1.02 | locus YJL115W, strain asf1, hits give low values 0.988 | locus YJL129C, strain trk1, hits give low values 0.967 | locus YJL134W, strain LCB3, hits give low values 1.01 | locus YJL154C, strain vps35, hits give low values 0.976 | locus YJL164C, strain tpk1, hits give low values 1 | locus YJL166W, strain qcr8, hits give low values 1.04 | locus YJL168C, strain set2, hits give low values 0.996 | locus YJL187C, strain SWE1 (second series), hits give low values 1.01 | locus YJL187C, strain SWE1, hits give low values 1.02 | locus YJR043C, strain POL32, hits give low values 1 | locus YJR066W, strain TOR1, hits give low values 0.967

— PubChem BioAssay AID1159580 (chemical genetic matrix, 2015)
